# VDR inh = vitamin D3 receptor (human) inhibition; P11473; Potency, µM, for the others: max response, negative = inhibition, actives largely listed as inhibitors; actives 0.93% (n = 400,000); VDR-SRC2-3 peptide fluorescence polarization, 2 h; AID 504847; also: potency is read from the fitted curve at half-maximal effect
# Target sequence (P11473 whole entry, looked up): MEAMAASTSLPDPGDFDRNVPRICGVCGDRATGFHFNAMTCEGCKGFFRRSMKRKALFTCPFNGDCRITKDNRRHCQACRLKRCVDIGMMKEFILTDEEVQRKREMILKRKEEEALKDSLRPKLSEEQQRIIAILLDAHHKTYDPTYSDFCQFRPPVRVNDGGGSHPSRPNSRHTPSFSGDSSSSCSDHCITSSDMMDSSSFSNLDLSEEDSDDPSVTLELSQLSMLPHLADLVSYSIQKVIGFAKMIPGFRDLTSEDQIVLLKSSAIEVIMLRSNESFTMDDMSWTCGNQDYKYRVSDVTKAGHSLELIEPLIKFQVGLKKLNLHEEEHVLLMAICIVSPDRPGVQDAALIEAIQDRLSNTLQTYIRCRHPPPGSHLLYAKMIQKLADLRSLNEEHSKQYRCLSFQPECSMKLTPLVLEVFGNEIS
#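 VDR–SRC2-3 interaction, FP format. Cmpds 23 nl via pintool, brief spin, 2 h ambient incubation.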
# PLK1 PBD block = inhibitors of human PLK1 polo-box domain binding; P53350; Plk1 PBD binding of FITC phosphopeptide, fluorescence polarization; Potency, µM, for the others: max response, negative = inhibition, most hits filed as inhibitors; actives 2.8% (n = 360,000); AID 720504; also: potency is read from the fitted curve at half-maximal effect; series mostly up to about 57 µM; nearly all actives have a fitted effect of over 65% in size
# G9a inh = inhibitors of human histone lysine methyltransferase G9a | G9a H3K9 monomethylation, AlphaScreen, 2 h | Q96KQ7 | AID 504332 | Potency, µM (series often up to 102 µM), inactives show at the highest dose activity, negative = inhibition, hits mostly inhibitors | actives 8.8% (n = 350,000); also: potency is read from the fitted curve at half-maximal effect; nearly all actives have a fitted effect of over 75% in size
#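 Quantitative HTS format: methyltransferase activity on a biotin-tagged H3K9 peptide is measured by AlphaScreen, using a rabbit anti-monomethyl-H3K9 antibody with streptavidin donor and anti-IgG acceptor beads. Final levels are 20 nM enzyme, 500 nM peptide, 20 uM SAM; 2 h RT.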
# Sfp PPTase inh = inhibitors of Bacillus subtilis Sfp phosphopantetheinyl transferase. Biochemical Sfp PPTase activity, qHTS. Potency, µM, without a hit: largest response in the series, negative = inhibition, actives largely listed as inhibitors. actives 3.5% (n = 310,000);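 also: the enzyme is Sfp with the accession as filed and its product quenches rhodamine fluorescence; potency is read from the fitted curve at half-maximal effect; 0% = enzyme reaction without inhibitor and -100% = no enzyme wells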
#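 Fluorescence-quenching assay with 15 nM Sfp, 5 uM rhodamine-CoA and 12.5 uM BHQ-2-labelled ybbR peptide in pH 7.6 Hepes/MgCl2 buffer. Enzyme was pre-incubated with compound for 15 min at room temperature. Rate was taken from the 30-min fluorescence change (525/598 nm).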
# Mm-Cpn inhibitor = inhibitors of Methanococcus maripaludis chaperonin TRiC (MmCpn) | purified Mm-Cpn ATPase, ADP Transcreener TR-FRET | Potency, µM (doses to about 76.9 µM), inactives show at the highest dose activity, negative = inhibition, hits mostly inhibitors | actives 0.031% (n = 330,000) | AID 504842; also: potency is read from the fitted curve at half-maximal effect; nearly all actives have a fitted effect of over 80% in size
#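 Measured: ADP formation by purified Mm-CPN. Conditions: 25 nM protein, 10 uM ATP, Tris pH 7.4 with Mg2+, K+ and DTT, 37°C for 30 min. Detection: Transcreener HTRF after 30 min at room temperature.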
# CCT modulator = cytosolic chaperonin activity modulation | purified chaperonin ATPase assay, HTRF ADP detection, 30 min | activity change, % (concentration not given with the values), hits read low | actives 0.3% (n = 360,000); in the data active = activity change below about -30%
#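 First, chaperonin was dispensed at 40 nM or 20 nM final depending on batch activity. Next, compounds were pinned at 76 uM and ATP added at 10 uM. After 30 min at 37 °C, ADP detection reagents ran 30 min at ambient temperature.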
# * marks the source's active call; other numbers are inactive results; ? = inconclusive; . = no result shown; [ ] = another dose, or the depositor's remark. In the library only some 10% were active in any assay of this set; here they are far more common. Unless noted, calls follow the shape of the dose curve; as a rule, active = well fitted curve in the direction sought with a large enough effect; inconclusive = small, poorly fitted or top-dose-only effect, or another doubt; inactive = no such curve, though single readings can be large; an effect the other way counts as inactive or inconclusive. Unless noted, % is scaled to controls: 0 for no effect and ±100 for the full control effect.
SMILES,VDR inh,PLK1 PBD block,G9a inh,Sfp PPTase inh,Mm-Cpn inhibitor,CCT modulator
N[C@H](Cc1ccc(O)cc1)C(=O)O,8%,.,30%[59 µM],-6%,.,.
COc1ccc(-c2nc3ccc(N4CCCC4)cc3c(=O)[nH]2)cc1OC,4%,-3%,?,-2%,-2%,-79*
O=C(CC(=O)Nc1nc(C23CC4CC(CC(C4)C2)C3)cs1)NCCO,-11%,3%,-7%[59 µM],-5%,1%,0
O=c1oc2c(CN3CCOCC3)c(O)c(Cl)cc2c2c1CCCC2,-14%,-17%,79µM*,56µM*,-5%,-2
C/C=C/C=N/Nc1nc(C)cc(=O)[nH]1,-16%,-5%,3.5µM*,?,-2%,-5
Cc1cc(N(C)C)ccc1N=Nc1ccc2ncccc2c1,-9%,?,-47%[2.33 µM],45µM*,1%,2
COc1cc(C2C3=C(CC(C)(C)CC3=O)NC3=C2C(=O)c2ccccc23)ccc1O (stereo unspecified),-9%,-7%,45µM*,-21%,-3%,3
COc1ccc2[nH]c(C(=O)O)c(NC(=O)c3cc(OC)c(OC)c(OC)c3)c2c1,3%,-7%,?,4%,-5%,-10
Cc1nn(C(=O)c2ccc(Cl)cc2)c(C)c1Sc1ccc(Cl)cc1,-26%,.,131%[59 µM],.,.,.
CCN(CCCNC(=O)C1CCN(S(=O)(=O)c2c(C)[nH]c(=O)[nH]c2=O)CC1)c1cccc(C)c1,5%,-3%,50µM*,15%,-1%,-1
CCCCC(=O)NCCc1c(Cc2ccccc2)[nH]c2ccccc12,-22%,.,13µM*,-6%,.,.
CCOc1ccc(C(C)NC(=S)NC2CCCCC2)cc1OCC (stereo unspecified),-11%,1%,-32%,15%,0%,-1
COc1ccc(S(=O)(=O)N(CC(=O)NCCc2ccccc2)c2ccc(Cl)cc2)cc1,3%,.,16µM*,.,.,.
CSc1ccccc1NC(=O)CN(C)Cc1cccc(Cl)c1,-5%,-4%,-9%,32µM*,-1%,2
COc1ccc(-c2oc3ccccc3c2C(=O)OCc2ccccc2)cc1,-20%,24µM*,401%,4%,-1%,-33*
O=C(CSc1ccccc1)Nc1ccc2c(c1)OCO2,-14%,-13%,3%,10%,0%,-2
COc1cccc2c1NC(C(=O)O)C1CC=CC21 (stereo unspecified),-18%,27µM*,2.5µM*,7.9µM*,-4%,2
N[C@@H](Cn1ccc(=O)n(Cc2ccccc2C(=O)O)c1=O)C(=O)O,0%,.,.,56µM*,.,.
COc1ccc(S(=O)(=O)Nc2ccccc2C(F)(F)F)cc1,3%,2%,-36%[12.7 µM],3%,1%,-3
N#Cc1ccsc1NC(=O)C1CCN(C(=O)c2ccc(Cl)cc2)CC1,0%,-18%,50µM*,.,0%,-1
O=C(O/N=C1/CCSc2ccccc21)c1ccccc1,-1%,-2%,-1%[0.501 µM],79µM*,2%,1
CCCCN(CC)Cc1ccc(CNC(=S)Nc2ccc(C)cc2Cl)o1,12%,-28%,35µM*,-13%,0%,-1
Cc1noc(C)c1C(=O)Nc1ccccc1N1CCOCC1,-6%,-1%,11%[59 µM],.,-1%,-30*
Cc1cccc(N2CC(C(=O)Nc3nnc(SCc4cccnc4)s3)CC2=O)c1 (stereo unspecified),-26%,?,45µM*,-10%,-1%,-4
Cc1ccc(-n2ncc(C(=O)NCc3ccccc3)c2C2CCN(C(=O)OC(C)(C)C)CC2)cc1,-7%,.,?,.,.,.
SMILES,VDR inh,PLK1 PBD block,G9a inh,Sfp PPTase inh,Mm-Cpn inhibitor,CCT modulator
CN(C)c1ccc(/C=C2\CCCCC2=O)cc1,17%,-12%,50µM*,0%,-7%,0
CCOc1ccc(C(=S)N2CCCC2)c(OCC)c1,?,12µM*,10µM*,50µM*,-2%,-1
Cc1ccc(S(=O)(=O)N/N=C/c2ccccc2F)cc1[N+](=O)[O-],-25%,?,11µM*,13%,2%,1
O=C(O)CCCN1C(=O)/C(=C/C=C/c2ccco2)SC1=S,0%,?,-170%[12.7 µM],-12%,-3%,-2
COc1ccc(CNC(=O)CN2C(=O)NC(Cc3ccccc3)(c3ccccc3)C2=O)cc1OC (stereo unspecified),2%,2%,8.9µM*,.,2%,-1
COc1ccc(O[C@H]2C=C[C@@H](c3ccccc3)O[C@H]2COC(=O)CC/C(C)=N\O[C@@H](C)CN2CCCCc3nc(C)c(C)cc32)cc1,.,.,.,6%,.,.
COC(=O)N[C@@H](c1cccc(C)c1)[C@@H](C)[N+](=O)[O-],0%,.,.,-15%,.,.
Cc1ccc(OCc2nc(-c3ccc(C(=O)N4CCN(c5ccccc5F)CC4)cc3)oc2C)cc1,-2%,.,?,.,.,.
CCc1ccc(CN(C(=O)c2ccc(OC)cc2)C2CCS(=O)(=O)C2)cc1 (stereo unspecified),0%,.,8%[59 µM],.,.,.
COc1cccc(NC(=O)C2CCN(S(=O)(=O)c3c(C)noc3C)CC2)c1,-24%,.,3%[59 µM],.,.,.
COc1ccc(N2Cc3cccc(C(=O)Nc4ccc(C(C)C)cc4)c3C2=O)cc1,7%,.,2%[59 µM],.,.,.
COc1cc(NC(=O)C2CCCN(S(=O)(=O)c3ccc4[nH]c(=O)ccc4c3)C2)cc(OC)c1 (stereo unspecified),14%,-4%,8%[59 µM],-2%,2%,-1
CC(C)(C)c1nnc(NS(=O)(=O)c2ccc(F)cc2)s1,79µM*,9.5µM*,.,.,.,0
COC(=O)[C@H](C)NC(=O)C/C=C\[C@@H](C)[C@@H](CO)OC,.,.,.,-6%,.,.
